The source of these data is ChEMBL document CHEMBL1961873, “Compounds: GSK PKIS; Assays: Nanosyn kinase panel” (2012).

The term inhibition denotes the drop in the measured response relative to a control, in per cent.

The target of the first assay is Maternal embryonic leucine zipper kinase (Homo sapiens) (UniProt Q14680). To be noted: at 0.1 µM.
Chain of Maternal embryonic leucine zipper kinase (Homo sapiens) (Q14680 whole entry, looked up): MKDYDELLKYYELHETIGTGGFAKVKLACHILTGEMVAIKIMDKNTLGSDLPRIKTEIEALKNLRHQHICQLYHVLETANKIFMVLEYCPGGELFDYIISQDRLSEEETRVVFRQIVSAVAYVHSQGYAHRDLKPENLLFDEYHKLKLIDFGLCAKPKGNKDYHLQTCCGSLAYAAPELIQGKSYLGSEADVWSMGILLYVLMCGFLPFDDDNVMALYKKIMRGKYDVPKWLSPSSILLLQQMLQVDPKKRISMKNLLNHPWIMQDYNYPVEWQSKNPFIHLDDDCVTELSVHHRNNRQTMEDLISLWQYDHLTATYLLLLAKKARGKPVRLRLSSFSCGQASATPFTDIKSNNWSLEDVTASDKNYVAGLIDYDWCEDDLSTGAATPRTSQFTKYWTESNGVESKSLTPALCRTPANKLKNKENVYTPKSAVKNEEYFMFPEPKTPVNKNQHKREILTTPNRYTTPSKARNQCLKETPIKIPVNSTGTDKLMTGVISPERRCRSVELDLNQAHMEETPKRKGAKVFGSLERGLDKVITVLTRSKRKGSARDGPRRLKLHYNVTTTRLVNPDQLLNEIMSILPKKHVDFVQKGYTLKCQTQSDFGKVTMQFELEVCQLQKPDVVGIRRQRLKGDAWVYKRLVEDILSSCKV
Consider `CCS(=O)(=O)c1ccc(OC)c(Nc2ncc(-c3cccc(-c4ccccc4F)c3)o2)c1`, for which the inhibition came out at 1.52%.

With `C/C(Nc1ccc(S(N)(=O)=O)cc1)=C1/C(=O)Nc2ccccc21`, the inhibition is 2.57%.

On to `CN(C)CCOc1ccc(-c2cc(-c3ccc4c(c3)CCC4=NO)c(-c3ccncc3)o2)cc1`, for which the inhibition was -1.71%.

With `CCc1cccc(CC)c1/C=C/c1cncc(C(=O)NC)c1`, the inhibition came to 1.61%.

In the case of `COc1ccc2cc(-c3c(-c4ccncc4)nc(-c4ccc(S(C)(=O)=O)cc4C)n3C)ccc2c1`, the inhibition turned out to be 6.13%.

With `CCS(=O)(=O)c1ccc(OC)c(Nc2ncc(-c3ccccc3Cl)o2)c1`, the inhibition was -0.46%.

In the case of `COc1cc2ncn(-c3cc(OCCc4ccccc4)c(C(N)=O)s3)c2cc1OC`, the inhibition came out at 3.07%.

As to `CN1CCN(CCCNc2nc3ccc(Oc4ccc(NC(=O)Nc5cc(C(F)(F)F)ccc5F)cc4)cc3[nH]2)CC1`, the inhibition is 0.4%.

For the compound `Cc1ccc(NC(=O)c2ccoc2)cc1-c1ccc(C(=O)NCC2CC2)cc1`, the inhibition worked out at 3.06%.

Take `COc1ccc2cc(-c3c(-c4ccncc4)nc(-c4ccc([S+](C)[O-])cc4C)n3C)ccc2c1` (stereo not drawn): the inhibition stood at 0.29%.

Consider `O=C(NCC1CC1)c1ccc(-c2cccc(C(=O)NC3CC3)c2)cc1`, for which the inhibition is 1.66%.

For the compound `O=C(Nc1n[nH]c2cc(-c3cc(F)ccc3F)ccc12)C1CC1`, the inhibition worked out at 2.11%.

For `COc1cc(N2CCN(C(C)C)CC2)ccc1Nc1nc(Nc2ccc(F)cc2C(=O)NC[C@@H](O)CO)c2cc[nH]c2n1`, the inhibition is 3.61%.

Regarding `NC(=O)c1cc(-c2ccncc2)cc(-c2ccccc2)c1N`, the inhibition was 4.36%.

As to `Fc1ccc(-c2ncn(C3CCNCC3)c2-c2ccnc(Oc3ccc4c(c3)OCO4)n2)cc1`, the inhibition worked out at 6.04%.

Consider `FC(F)(F)c1cccc(Nc2nccc(-c3cnn4nc(-c5ccccc5)ccc34)n2)c1`, for which the inhibition was 4.89%.

With `COc1cc2ncn(-c3cc(OCc4ccccc4C(F)(F)F)c(C(C)=O)s3)c2cc1OC`, the inhibition amounted to 3.94%.

Regarding `Fc1ccc(-c2ncn(CCCN3CCOCC3)c2-c2ccncc2)cc1`, the inhibition was -0.32%.

As to `NS(=O)(=O)c1ccc(Nc2cc(-c3ccc(O)c(F)c3)n[nH]2)cc1`, the inhibition is -5.49%.

As for `CN(C)CCCNc1nccc(-c2c(-c3ccc(F)cc3)nn3cc(C(F)(F)F)ccc23)n1`, the inhibition amounted to 1.14%.

`Fc1ccc(-c2c(-c3ccncc3)nc3n2CCS3)cc1`: the inhibition came out at 4.24%.

In the case of `O=C(Nc1n[nH]c2nc(-c3ccco3)ccc12)C1CC1`, the inhibition stood at 2.23%.

On to `C[C@@H](Oc1cc(-n2cnc3ccc(OCC4CCN(C)CC4)cc32)sc1C(N)=O)c1ccccc1Cl`, for which the inhibition was 7.59%.

As for `c1ccc(-c2n[nH]cc2-c2ccnc(-c3ccc(OCCN4CCOCC4)cc3)c2)nc1`, the inhibition is -1.03%.

For the compound `O=C1Nc2ccccc2/C1=C/Nc1ccc(-n2cncn2)cc1`, the inhibition is 6.89%.

Take `c1ccc(Oc2ccc(Nc3ncc(-c4ccccc4)o3)cc2)cc1`: the inhibition amounted to 2.47%.

Consider `CCN(CC)Cc1ccc(Nc2nccc(-c3cnn4ncccc34)n2)cc1`, for which the inhibition turned out to be 12.5%.

Consider `Cc1ccc(C(=O)NC(C)C)cc1-c1ccc(C(=O)NCC2CC2)cc1`, for which the inhibition was -2.85%.

As to `COc1cc2ncn(-c3cc(OCc4cccs4)c(C(N)=O)s3)c2cc1OC`, the inhibition came to 2.35%.

In the case of `O=C(Nc1ccc(Oc2ccc3[nH]c(NC(=O)c4ccccc4)nc3c2)cc1)Nc1cc(C(F)(F)F)ccc1F`, the inhibition worked out at 3.83%.

As to `COc1ccc(-c2ccc3c(NC(=O)C4CC4)n[nH]c3n2)cc1`, the inhibition was -1.74%.

As for `COc1cc(Nc2ncc3c(C)nc(-c4cccc(C(F)(F)F)c4)n3n2)cc(OC)c1OC`, the inhibition worked out at 13.1%.

With `Fc1ccc(-c2ncn(C3CCNCC3)c2-c2ccnc(Oc3ccc(F)c(F)c3)n2)cc1`, the inhibition worked out at 7.73%.

`NS(=O)(=O)c1ccc(N/N=C2\C(=O)Nc3ccc(C(=O)NCCCn4ccnc4)cc32)cc1`: the inhibition stood at 6.78%.

The target is the same in another assay. To be noted: at 1 µM.
For `CCS(=O)(=O)c1ccc(OC)c(Nc2ncc(-c3cccc(-c4ccccc4F)c3)o2)c1`, the inhibition came to 3.29%.

For the compound `C/C(Nc1ccc(S(N)(=O)=O)cc1)=C1/C(=O)Nc2ccccc21`, the inhibition turned out to be 41.9%.

`CN(C)CCOc1ccc(-c2cc(-c3ccc4c(c3)CCC4=NO)c(-c3ccncc3)o2)cc1`: the inhibition was -1.71%.

On to `CCc1cccc(CC)c1/C=C/c1cncc(C(=O)NC)c1`, for which the inhibition was 3.83%.

With `COc1ccc2cc(-c3c(-c4ccncc4)nc(-c4ccc(S(C)(=O)=O)cc4C)n3C)ccc2c1`, the inhibition stood at 9.41%.

Consider `CCS(=O)(=O)c1ccc(OC)c(Nc2ncc(-c3ccccc3Cl)o2)c1`, for which the inhibition came to 3.44%.

In the case of `COc1cc2ncn(-c3cc(OCCc4ccccc4)c(C(N)=O)s3)c2cc1OC`, the inhibition stood at 1.31%.

On to `CN1CCN(CCCNc2nc3ccc(Oc4ccc(NC(=O)Nc5cc(C(F)(F)F)ccc5F)cc4)cc3[nH]2)CC1`, for which the inhibition was -0.26%.

In the case of `Cc1ccc(NC(=O)c2ccoc2)cc1-c1ccc(C(=O)NCC2CC2)cc1`, the inhibition is -0.33%.

Regarding `COc1ccc2cc(-c3c(-c4ccncc4)nc(-c4ccc([S+](C)[O-])cc4C)n3C)ccc2c1` (stereo not drawn), the inhibition was 0.51%.

For `O=C(NCC1CC1)c1ccc(-c2cccc(C(=O)NC3CC3)c2)cc1`, the inhibition worked out at 0.83%.

With `O=C(Nc1n[nH]c2cc(-c3cc(F)ccc3F)ccc12)C1CC1`, the inhibition was determined as 5.13%.

Turning to `COc1cc(N2CCN(C(C)C)CC2)ccc1Nc1nc(Nc2ccc(F)cc2C(=O)NC[C@@H](O)CO)c2cc[nH]c2n1`, the inhibition was 19.9%.

Consider `NC(=O)c1cc(-c2ccncc2)cc(-c2ccccc2)c1N`, for which the inhibition amounted to 7.85%.

Consider `Fc1ccc(-c2ncn(C3CCNCC3)c2-c2ccnc(Oc3ccc4c(c3)OCO4)n2)cc1`, for which the inhibition amounted to 6.41%.

As to `FC(F)(F)c1cccc(Nc2nccc(-c3cnn4nc(-c5ccccc5)ccc34)n2)c1`, the inhibition came to 32.3%.

Regarding `COc1cc2ncn(-c3cc(OCc4ccccc4C(F)(F)F)c(C(C)=O)s3)c2cc1OC`, the inhibition is 1.83%.

Regarding `Fc1ccc(-c2ncn(CCCN3CCOCC3)c2-c2ccncc2)cc1`, the inhibition is -0.03%.

For the compound `NS(=O)(=O)c1ccc(Nc2cc(-c3ccc(O)c(F)c3)n[nH]2)cc1`, the inhibition amounted to 39.3%.

As to `CN(C)CCCNc1nccc(-c2c(-c3ccc(F)cc3)nn3cc(C(F)(F)F)ccc23)n1`, the inhibition came out at 2.95%.

On to `Fc1ccc(-c2c(-c3ccncc3)nc3n2CCS3)cc1`, for which the inhibition turned out to be 7.4%.

Regarding `O=C(Nc1n[nH]c2nc(-c3ccco3)ccc12)C1CC1`, the inhibition is 2.05%.

Take `C[C@@H](Oc1cc(-n2cnc3ccc(OCC4CCN(C)CC4)cc32)sc1C(N)=O)c1ccccc1Cl`: the inhibition was found to be 37.9%.

As to `c1ccc(-c2n[nH]cc2-c2ccnc(-c3ccc(OCCN4CCOCC4)cc3)c2)nc1`, the inhibition worked out at 3.77%.

Consider `O=C1Nc2ccccc2/C1=C/Nc1ccc(-n2cncn2)cc1`, for which the inhibition stood at 25.8%.

Take `c1ccc(Oc2ccc(Nc3ncc(-c4ccccc4)o3)cc2)cc1`: the inhibition stood at 2.86%.

For the compound `CCN(CC)Cc1ccc(Nc2nccc(-c3cnn4ncccc34)n2)cc1`, the inhibition came to 55.4%.

With `Cc1ccc(C(=O)NC(C)C)cc1-c1ccc(C(=O)NCC2CC2)cc1`, the inhibition was -2.99%.

On to `COc1cc2ncn(-c3cc(OCc4cccs4)c(C(N)=O)s3)c2cc1OC`, for which the inhibition was 4.91%.

Take `O=C(Nc1ccc(Oc2ccc3[nH]c(NC(=O)c4ccccc4)nc3c2)cc1)Nc1cc(C(F)(F)F)ccc1F`: the inhibition is 2.36%.

In the case of `COc1ccc(-c2ccc3c(NC(=O)C4CC4)n[nH]c3n2)cc1`, the inhibition is -0.77%.

With `COc1cc(Nc2ncc3c(C)nc(-c4cccc(C(F)(F)F)c4)n3n2)cc(OC)c1OC`, the inhibition turned out to be 63.1%.

In the case of `Fc1ccc(-c2ncn(C3CCNCC3)c2-c2ccnc(Oc3ccc(F)c(F)c3)n2)cc1`, the inhibition turned out to be 7.03%.

As to `NS(=O)(=O)c1ccc(N/N=C2\C(=O)Nc3ccc(C(=O)NCCCn4ccnc4)cc32)cc1`, the inhibition amounted to 46.9%.
